Experimental data: PubChem BioAssay (Tox21)
“And” between values parts separate entries of the source, which are not always exact repeats. Equal values may be shown once. Records with an inconclusive call do not appear. Where a structure was tested more than once in an assay, its records may differ in their call. The source made the active and inactive calls. The call rests on the fitted dose curve.

biological target: Thyrotropin receptor (Homo sapiens) (UniProt P16473); assay: qHTS assay to identify small molecule agonists of the thyroid stimulating hormone receptor (TSHR) signaling pathway (AID 1224843); details: TSHR-HEK293 cells, cAMP HTRF, agonist mode, 30 min; series mostly up to 92.4 µM; activation: at the top concentration; further: nearly all actives have a fitted effect of over 45% in size
Sequence (P16473 whole entry, looked up): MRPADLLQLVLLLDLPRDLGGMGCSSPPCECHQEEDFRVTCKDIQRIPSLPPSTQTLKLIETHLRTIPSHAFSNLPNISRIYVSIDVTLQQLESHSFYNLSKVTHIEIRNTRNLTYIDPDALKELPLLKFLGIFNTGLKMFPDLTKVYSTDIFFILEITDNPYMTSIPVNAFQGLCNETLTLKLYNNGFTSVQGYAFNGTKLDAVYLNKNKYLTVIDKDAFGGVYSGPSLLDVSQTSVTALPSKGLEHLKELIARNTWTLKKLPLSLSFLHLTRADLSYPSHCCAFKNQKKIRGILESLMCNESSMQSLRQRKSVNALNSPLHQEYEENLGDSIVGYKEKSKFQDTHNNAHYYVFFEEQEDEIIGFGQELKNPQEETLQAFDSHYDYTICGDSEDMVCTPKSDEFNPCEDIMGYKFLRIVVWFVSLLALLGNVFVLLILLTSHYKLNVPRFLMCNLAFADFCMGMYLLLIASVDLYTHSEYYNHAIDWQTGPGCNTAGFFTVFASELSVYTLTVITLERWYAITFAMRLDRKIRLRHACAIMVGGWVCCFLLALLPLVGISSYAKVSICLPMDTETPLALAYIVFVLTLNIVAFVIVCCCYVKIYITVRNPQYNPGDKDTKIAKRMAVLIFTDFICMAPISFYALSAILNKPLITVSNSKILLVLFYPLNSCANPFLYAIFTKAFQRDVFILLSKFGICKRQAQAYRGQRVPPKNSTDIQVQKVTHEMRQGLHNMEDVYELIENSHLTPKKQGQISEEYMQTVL
Description: National Center for Advancing Translational Sciences [NCATS]
NIH Chemical Genomics Center [NCGC]
U.S. Environmental Protection Agency [EPA]
National Institutes of Environmental Health Sciences [NIEHS]
National Toxicology Program [NTP]
U.S. Food and Drug Administration [FDA]
TSHR is the receptor for thyrotropin (thyroid stimulating hormone or TSH), a member of the glycoprotein hormone family. TSH is released by the anterior pituitary gland and is the main regulator of thyroid gland growth and development. Upon binding circulating thyrotropin, a G-protein signal cascade activates adenylyl cyclase and […] cAMP concentration is increased. cAMP is a key second messenger involved extensively in cellular signal transduction pathways associated with the majority of G-protein coupled receptors (GPCRs). The activation of these GPCRs by neurotransmitters, lipids, nucleotides, peptides and hormones results in the activation or the inhibition of plasma membrane-bound adenylate cyclase through heterotrimeric G-proteins. A cell-based TSHR assay was used to screen the Tox21 10K library for compounds that can modulate TSHR in agonist mode.
Tox21 Assay Protocol Summary:
TSHR-Hek293 cells were dispensed at 800 cells/4uL/well in 1536-well white plates using a Multidrop dispenser. […] The plates were incubated at room temperature for 30 min. 2.5 ul/well of cAMP-d2 and 2.5ul/well of anti-cAMP-cryptate was added respectively into the assay plates using a Flying Reagent Dispenser. After 1 hr incubation at room temperature, the fluorescence intensity in the plates was measured using an Envision plate reader. Each test compound was measured at 15 concentrations and in triplicates.
On the % scale 0 is the no-effect control and ±100 the full control effect; potency means the concentration at half of the fitted maximal effect.

Structure (SMILES) | activation | Potency
ClCC1CO1 (stereo not given) | 3.52% (inactive) | –
C=C1CC[C@@]2(O)[C@H]3Cc4ccc(O)c5c4[C@@]2(CCN3CC2CC2)[C@H]1O5 | -1.01% [at 42.5 µM] (inactive) | –
CON(C)C(=O)Nc1ccc(Br)cc1 | 2.28% (inactive) | –
[O-][Br+2]([O-])O | -1.75% [at 42.5 µM] (inactive) | –
ClC(Cl)(Cl)Cl | -4.09% (inactive) | –
CCCOC(=O)c1cncn1C(C)c1ccccc1 (stereo not given) | -1.06% [at 42.5 µM] (inactive) | –
O=C1C2CC=CCC2C(=O)N1SC(Cl)(Cl)Cl (stereo not given) | – | inactive and 21.3 µM (active)
CCC(CC)(CNC(=O)CCCO)c1cccc(OC)c1 | 8.02% [at 42.5 µM] (inactive) | –
CCOC(=O)N(C)N=O | 6.42% (inactive) | –
O=P(O)(O)CN(CP(=O)(O)O)CP(=O)(O)O | – | inactive
CCOC(=O)NC(C)(C)Cc1ccc(Cl)cc1 | 0.902% [at 42.5 µM] (inactive) | –
CC#Cc1cc(C)nc(Nc2ccccc2)n1 | 12.4% (inactive) | –
N#CN=C1SCCN1Cc1ccc(Cl)nc1 | -19.1% (inactive) | –
O=C1CCCCC1Cl (stereo not given) | -0.332% (inactive) | –
CC(=O)OCC1=C(C(=O)O)N2C(=O)[C@@H](N)[C@H]2SC1 | 9.8% [at 19 µM] (inactive) | –
CNC(=O)O/N=C(/CSC)C(C)(C)C | 11% (inactive) | –
CCC1(c2ccccc2)CCC(=O)NC1=O (stereo not given) | -4.4% [at 42.5 µM] (inactive) | –
CC[C@H](O)C(C[C@H](C)N(C)C)(c1ccccc1)c1ccccc1 | -4.83% (inactive) | –
CCCCCCCCBr | 1.29% (inactive) | –
CC(=NC#N)N(C)Cc1ccc(Cl)nc1 | 3.74% (inactive) | –

Structure (SMILES) | activation | Potency
C[C@]12C=CC(=O)C=C1CC[C@@H]1[C@@H]2CC[C@@]2(C)[C@H]1CC[C@]2(C)O | 1.01% [at 42.5 µM] (inactive) | –
O=[N+]([O-])c1cccc(CCl)c1 | 4.89% (inactive) | –
CCC(=O)c1ccc(Cl)cc1 | 9.21% (inactive) | –
CCC(C)C(C)(COC(N)=O)COC(N)=O (stereo not given) | 3.47% [at 42.5 µM] (inactive) | –
CC(Cc1ccccc1)NCCCCl (stereo not given) | 7.84% [at 42.5 µM] (inactive) | –
Clc1ccc(C(Cl)(Cl)Cl)cn1 | 1.1% (inactive) | –
CCCC[N+](=O)[O-] | -4.39% (inactive) | –
CN(C)C(=O)Oc1cc(OC(=O)N(C)C)cc(C(O)CNC(C)(C)C)c1 (stereo not given) | -0.157% [at 42.5 µM] (inactive) | –
O=C(Cl)CCl | 0.375% (inactive) | –
CCNc1nc(NCC)nc(SC)n1 | -10.7% (inactive) | –
ClCCCCCCCl | 8.06% (inactive) | –
C=CCc1cc(OC)c2c(c1)OCO2 | -17.7% (inactive) | –
NCC1(CC(=O)O)CCCCC1 | 6.31% [at 42.5 µM] (inactive) | –
BrCCc1ccccc1 | 0.0991% (inactive) | –
COc1cccc([C@@]2(O)CCCC[C@@H]2CN(C)C)c1 | -0.465% [at 42.5 µM] (inactive) | –
CC(C)(C)C(=O)C(Cl)Cl | -1.38% (inactive) | –
Cc1ccc(Cl)c(O)c1 | -2.92% [at 42.5 µM] (inactive) | –
NNC(N)=O | -0.0834% (inactive) | –
CCOP(=S)(OCC)SCCl | -23.3% (inactive) | –
CN(C)CCN(C)C | -1.14% (inactive) | –
